MsrA inhibitor – bovine MsrA enzyme inhibitors, primary screen, biochemical, absorbance, HTS | purified bovine MsrA, absorbance read-out | inhibition, % at 15.5 µM | 360,000 compounds, 0.75% hits;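 note: 0% = vehicle wells with enzyme and 100% = reference inhibitor wells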
PKA-R2B activ – activators of PKA-R2B holoenzyme, primary screen, biochemical, fluorescence polarization, Cy5-IP20, human; cAMP-dependent protein kinase catalytic subunit beta (Homo sapiens) + cAMP-dependent …; PKA-R2B holoenzyme dissociation; R2B truncated from residue 108, S112A mutant; 0% DMSO only, 100% 113 µM cGMP; activation, % at 11.4 µM; 340,000 compounds, 0.079% hits;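 active = activation above a cutoff set at the mean over all compounds plus 3 SD, cut at about 18% in these data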;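 note: higher means more holoenzyme dissociation and a rise in polarization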
Target sequence (P31323 whole entry, looked up, other chains not shown, the tested form may be a part): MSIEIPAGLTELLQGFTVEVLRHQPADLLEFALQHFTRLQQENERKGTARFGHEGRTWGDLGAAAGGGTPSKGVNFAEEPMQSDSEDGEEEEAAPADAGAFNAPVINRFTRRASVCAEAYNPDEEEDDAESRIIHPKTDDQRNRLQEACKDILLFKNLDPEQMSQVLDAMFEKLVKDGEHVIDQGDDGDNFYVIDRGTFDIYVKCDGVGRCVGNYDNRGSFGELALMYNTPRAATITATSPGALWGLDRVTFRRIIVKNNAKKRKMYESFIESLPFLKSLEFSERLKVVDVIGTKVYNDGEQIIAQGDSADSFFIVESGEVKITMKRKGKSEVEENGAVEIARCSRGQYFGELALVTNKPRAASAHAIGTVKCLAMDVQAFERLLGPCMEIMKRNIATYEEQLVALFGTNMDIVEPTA
MsrA act – bovine MsrA enzyme activators, primary screen, biochemical, absorbance, HTS; 360,000 compounds, 0.3% hits; Methionine sulfoxide reductase A (Bos taurus); activation, % at 10.6 µM; purified bovine MsrA, absorbance read-out; in the data active = activation above about 7.5%;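 note: 0% = vehicle and 100% = reference activator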
PKA-R1A act – activators of PKA-R1A holoenzyme, primary screen, biochemical, fluorescence polarization, Cy5-IP20, bovine R1A, mouse PKAc; activation, % at 11.4 µM; 340,000 compounds, 0.083% hits; PKA-R1A dissociation; scaled: DMSO 0%, 113 µM cGMP 100%; cAMP-dependent protein kinase type I-alpha regulatory subunit (Bos taurus) + …;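 active = percent activation above the mean of all tested compounds plus 3 SD, cut at about 19% in these data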;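 note: higher means more PKAc released from R1A so a rise in polarization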
MsrA inh confirm – bovine MsrA inhibitors, retest, confirmation, biochemical, absorbance, HTS; shares compounds with MsrA inhibitor; purified bovine MsrA, absorbance read-out; inhibition, % at 15.5 µM; 2,300 compounds, 41% hits;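 note: coupled to thioredoxin reductase with NADPH and selenocystamine and DMSO as substrate; 0% = vehicle only and 100% = full effect of reference inhibitor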
An asterisk follows results filed as active; . = no result shown. An excerpt weighted towards active compounds, which were near 1.1% of everything screened. Cut-off read from the data, not from the text of the source, unless noted: active = inhibition above about 4.5%; inactive = the rest.

SMILES	MsrA inhibitor	PKA-R2B activ	MsrA act	PKA-R1A act	MsrA inh confirm
Cc1nc2ccccc2c(=O)n1/N=C/c1cn(-c2ccccc2)nc1-c1cccs1	14*	-6	-5	-13	4.9*
CC(=O)OCC(=O)Nc1ccc(N=Nc2ccccc2)cc1	5.9*	-6	-6	-2	4
COc1ccc(/C=N/NC(=S)Nc2cccc(C(=O)O)c2)cc1	4	-13	-6	-22	.
Nc1ccn([C@@H]2O[C@H](C(=O)N[C@H](Cc3ccccc3)C(=O)NCC(=O)N3CCOCC3)[C@@H](O)[C@H]2O)c(=O)n1	1	.	.	.	.
CC(C(=O)NC(C)(C)C)N1C(=O)c2cccc3cccc(c23)C1=O (centres undefined)	4.8*	0	-5	-3	3
Cn1c(=O)c2c(c3ccccc31)OC(C)(C)C=C2	2	.	.	.	.
CSCC(=O)NCC1(N(C)Cc2ccccc2)Cc2ccccc2C1	0	-3	-2	12	.
CCCCc1c(-c2ccccc2OC)ncn1Cc1ccccc1Cl	0	.	.	.	.
CCN(CC)CCCNc1nc(N)c([N+](=O)[O-])c(NCCO)n1	5.1*	1	-3	6	4.9*
CC(C)Oc1cccc(C(=O)C2CCCN(C(=O)c3ccc4c(c3)OCO4)C2)c1 (centres undefined)	0	-8	0	-2	.
CNC(=O)CSc1nc2nc(C)cc(C)n2n1	0	8	-2	-13	.
Cc1cccc(NC(=O)CCCN2C(=O)C(c3ccccc3)Oc3cccnc32)c1C (centres undefined)	-2	-5	-8	-4	.
CCn1cc(/C=C(\NC(=O)c2ccc(OC)c(OC)c2)C(=O)NCCCO)c2ccccc21	5.8*	-7	-3	-1	4
CCOC(=O)N1CCN(C(=O)c2noc3c2COc2ccccc2-3)CC1	1	-9	-4	-8	.
CCN1/C(=C/C(C)=O)Sc2ccc(OC)cc21	5.5*	0	-4	-8	4
CCOC(=O)N1CCN(c2ccc([N+](=O)[O-])cc2F)CC1C (centres undefined)	1	5	-3	1	.
Cc1cc2nc(N3C(=O)CNC3=S)sc2cc1C	7.7*	-7	-6	0	4.9*
N#Cc1c(SCC(=O)O)nc(N2CCOCC2)c2c1CCCC2	2	-13	-5	2	.
COc1ccc(C(=O)N/N=C/c2cc3ccccc3[nH]c2=O)cc1	5.0*	4	-4	-1	4
CCCn1c(C)c(CC(=O)Nc2ccc(N(C)c3ccccn3)cc2)c2ccccc21	0	.	.	.	.
CC(=O)Nc1ccc(NC(=O)CNC(=O)COc2ccccc2)cc1	0	-4	-2	7	.
Oc1ccccc1/C=N/Nc1ccccc1	2	-1	-2	9	.
Cc1ccn2c(C(=O)N/N=C\c3cccs3)c(C)nc2c1	7.4*	-4	-4	7	5.8*
O=C(NCCNC(=O)c1ccccn1)c1ccccc1	0	1	-2	-7	.
CCc1c(-c2ccccc2F)ncn1CCc1ccccc1OC	0	.	.	.	.
SMILES	MsrA inhibitor	PKA-R2B activ	MsrA act	PKA-R1A act	MsrA inh confirm
CCOC(=O)c1ccccc1NC(=O)CN(c1ccccc1)S(=O)(=O)N(C)C	5.6*	-14	-2	-6	4
COc1cc(/C=N/Nc2ccc(S(N)(=O)=O)cc2)cc(OC)c1OC	5.6*	-4	-2	-14	6.3*
Cc1cc(N2CCN(S(C)(=O)=O)C[C@H]2C)ccc1N1CCN(Cc2ccccc2)[C@H](C)C1	-1	.	.	.	.
COC(=O)c1cc2c(c3c4cc(OC)ccc4n(S(=O)(=O)c4cccc(C)c4)c13)C(=O)N(Cc1ccc(N(C)C)cc1)C2	1	.	.	.	.
CC1C(=O)N(Cc2cn(CCC3OCCO3)nn2)CCS(=O)(=O)N1Cc1ccc(-c2ccncc2)cc1 (centres undefined)	-1	-6	-2	2	.
COc1cccc(N2CC(C(=O)Nc3nnc(SCC(=O)Nc4ccc(NC(C)=O)cc4)s3)CC2=O)c1 (centres undefined)	-1	-4	-4	2	.
CCOC(=O)CSc1nc2sc3c(c2c(=O)n1-c1ccc(OC)cc1)CCN(C)C3	4	2	-5	-11	.
CCNC(=O)c1cc2c(c(-c3cccc(-c4cncnc4)c3)n1)[C@@H](CCO)N(C(C)=O)C2	1	.	2	.	.
Cc1ccc2nc(-c3ccc(SCC(=O)O)nc3)[nH]c2c1	8.9*	-11	-13	4	4.7*
COc1cc(NC(=O)CN(C)CCOc2ccccc2)c(C)cc1[N+](=O)[O-]	3	8	-3	4	.
COc1ccc2[nH]c(C(=O)N/N=C/c3ccc(OC)c(O)c3)cc2c1	7.5*	3	-4	1	7.8*
N#Cc1c(SCC(=O)Nc2nccs2)sc2c(O)cc(=O)[nH]c12	4.9*	6	-5	-7	2
COc1ccc(-c2csc(C)n2)cc1Br	7.9*	0	-4	0	5.2*
CCCCc1n[nH]c2c1/C(=N/O)CC(C)(C)C2	0	7	-2	6	.
COc1cc(/C=N/N=C2/NC(=O)C(c3ccccc3)S2)ccc1O (centres undefined)	4.9*	-5	-10	-3	4
Cc1ccc(S(=O)(=O)N(C)/N=C/c2ccc(N(C)C)cc2)cc1	6.1*	-6	-2	1	2
CC1CCc2c(sc(NC(=O)c3ccco3)c2C(=O)O)C1 (centres undefined)	5.8*	-4	-3	-5	4.7*
Cc1ccc(N2C(=O)c3cccc4c([N+](=O)[O-])ccc(c34)C2=O)c2cccnc12	1	-8	-4	2	.
Cc1cc(=O)[nH]c(N/N=C/c2ccc(Br)s2)n1	5.5*	-12	-5	-2	4
CCOC(=O)CSC1=NC(=O)/C(=C\c2ccc(Cl)cc2)S1	5.2*	-8	3	-1	3
O=C(NCC(c1ccco1)N1CCCCC1)c1ccc([N+](=O)[O-])s1 (centres undefined)	6.0*	.	-1	.	4
CN(C)CCCN1C(=O)C(=O)/C(=C(/O)c2ccncc2)C1c1cccnc1 (centres undefined)	6.6*	-6	-1	1	2
COc1cc2c(cc1OC)CN(C(=O)/C=C/c1cccc([N+](=O)[O-])c1)CC2	-1	1	-1	5	.
Cc1c(Nc2nc3ccccc3n3cnnc23)cccc1[N+](=O)[O-]	0	-10	-3	-9	.
